ATG4B inhibitor: ATG4B protease inhibitors, primary screen, biochemical, fluorescence, uHTS | Cysteine protease ATG4B (Homo sapiens), Q9Y4P1 | ATG4B cleavage of LC3-PLA2, NBD-HPC fluorescence, 1 h | inhibition, % at 8.33 µM | actives 0.51% (n = 340,000) | AID 504462, 2011; in the data active means inhibition above about 40%
Neddylation inh: inhibitors of cullin neddylation, primary screen, biochemical, TR-FRET, uHTS, NAE and Ubc12; NEDD8-conjugating enzyme Ubc12 (Homo sapiens) + NEDD8-activating enzyme E1 regulatory …; inhibition, % at 25 µM; actives 0.58% (n = 360,000); in the data active means inhibition above about 36%
Rin1 Abl inh: inhibitors of Rin1-Abl protein binding, primary screen, biochemical, TR-FRET. inhibition, % at 7.35 µM. actives 0.4% (n = 360,000); in the data active means inhibition above about 5%, passing the limit was not always enough
SUMO1-SIM PPI: modulators of SUMO1 protein-protein interactions, primary screen, biochemical, uHTS. actives 0.33% (n = 360,000). Small ubiquitin-related modifier 1 (Homo sapiens), P63165. inhibition, % at 20 µM. SUMO1 binding to a labelled peptide, TR-FRET, 1 h; in the data active means inhibition above about 37%
Active calls of the source: *; nt = not tested or not shown. Hits are enriched below; roughly 1.7% of the tested compounds scored in any of these assays.

SMILES | ATG4B inhibitor | Neddylation inh | Rin1 Abl inh | SUMO1-SIM PPI
Cc1ccn2cc(-c3ccc4c(c3)NC(=O)CO4)nc2c1 | 2 | 24 | 2 | 54*
C=Cn1cc(CNC[C@H]2O[C@@H](n3ccc(N)nc3=O)[C@H](O)[C@@H]2O)c(C)n1 | nt | -3 | -1 | -1
O=C(O)CN1C(=O)/C(=C\c2cc(Br)ccc2OCc2ccc(Cl)cc2Cl)SC1=S | 19 | -5 | 1 | 78*
O=c1c2c(nc3c(-c4ccccc4)c[nH]n13)CCCC2 | -3 | 38* | -2 | 7
O=C(COC(=O)c1cncc(Br)c1)NCc1ccco1 | -2 | 2 | 2 | 63*
Cn1c(SCC(=O)Nc2ccc3nc(SCC(=O)N4CCCC4)sc3c2)nnc1-c1ccc(N)cc1 | 6 | -1 | 1 | 63*
COc1ccc(C)cc1N(C(=O)c1snc(C(N)=O)c1N)C(C(=O)NC1CCCC1)c1ccc(F)cc1 (centres undefined) | 10 | 43* | 2 | -7
CC(=O)Nc1ccc(-c2ccnc3c2CC(C)(C(=O)NCc2ccc(F)c(F)c2)O3)cc1 (centres undefined) | nt | 16 | 1 | -10
COC(=O)[C@@]12C[C@@H](CC(=O)NCCc3ccccc3OC)C(=O)N(CCc3ccc(OC)c(OC)c3)C1=CCC(C)(C)C2 | nt | -1 | nt | 1
COc1ccc(/C(C)=N/Nc2ccccc2Cl)c(O)c1 | 14 | 3 | 2 | 58*
C1CCN(CCC2CCCCN2)CC1 (centres undefined) | nt | 7 | 1 | -1
C=C(C)C(=O)Nc1cccc(C2=NOC3(C2)C[C@H](C(N)=O)N(C(=O)CC)C3)c1 (some centres undefined) | -7 | -1 | 0 | 62*
C/C=C/C=C\C(=O)Nc1cccc(C2=NOC3(C2)C[C@H](C(N)=O)N(C(=O)CC#N)C3)c1 (some centres undefined) | 2 | -33 | -4 | 71*
C=CCn1c(COc2ccccc2F)nnc1SCC(=O)NC(=O)NCc1ccco1 | -1 | -2 | 3 | 1
Cn1c(N)c(C#N)c(-c2ccccc2)c(C#N)c1=O | nt | -7 | -3 | 2
COc1cc(C(=O)NCC(=O)OCC(=O)c2cccc3ccccc23)cc(OC)c1OC | -12 | -42 | -4 | 61*
COc1ccc(-c2noc(CCCC(=O)N3CCN(c4cc(C)ccc4C)CC3)n2)cc1 | -7 | -2 | -3 | 42*
CCCCCCc1c(C)[nH]c2nc3ccccc3n2c1=O | 1 | 13 | 2 | 7
O=C(N/N=C/c1cc(Br)ccc1O)C(c1ccncc1)N1CCOCC1 (centres undefined) | -7 | 47* | -6 | -5
CC(NCC(O)COCc1ccc(Cl)cc1)c1ccccc1 (centres undefined) | -6 | 2 | 4 | 65*
Cc1ccccc1CNC(=O)c1ccc2sc([C@H]3C[C@H](O)[C@@H](CO)O3)nc2c1 | nt | 3 | -1 | 8
O=c1cc(-c2ccc(O)cc2)oc2c(-c3c(O)cc(O)c4c(=O)cc(-c5ccc(O)cc5)oc34)c(O)cc(O)c12 | 15 | 6 | -4 | 14
O=C(NCc1cc(C(F)(F)F)ccc1Cl)c1cccc2c1C(=O)c1ccc(N3CCC(N4CCCCC4)CC3)cc1S2(=O)=O | nt | -5 | -11 | 64*
Cc1onc(-c2ccccc2)c1C(=O)N1CCC(C)(C(=O)O)C1 (centres undefined) | nt | 0 | 4 | -2
COc1ccc(Nc2nc3cc(-c4ccccc4C)sc3c(=O)n2C)cc1OC | nt | -232 | -3 | -11
SMILES | ATG4B inhibitor | Neddylation inh | Rin1 Abl inh | SUMO1-SIM PPI
COc1cccc(-c2cc3nc(C)cc(N4CCN(C(=O)c5ccoc5)CC4)n3n2)c1 | nt | 47* | -2 | 7
O=[N+]([O-])c1ccc(Cl)c(CN2CCN(c3ncc(Cc4ccccc4)cn3)CC2)c1 | nt | 1 | nt | -8
CC1CCN(C(=O)CN2c3cccc4cccc(c34)S2(=O)=O)CC1 | -1 | 46* | -4 | -15
CN1OC[C@@H]2CN(S(=O)(=O)c3ccccc3)[C@H](c3ccc(-n4ccnc4)cc3)C[C@@H]21 | nt | -2 | 1 | 3
COc1ccc(C(=O)N/N=C(\C)c2ccc(NC(=O)Cc3ccccc3)cc2)c(OC)c1 | -2 | nt | 3 | 47*
CC(C)C[C@H]1CN([C@@H](Cc2ccc(O)cc2)CN2CCC[C@H]2CN2C(=O)C(=O)NC[C@@H]2Cc2ccc(O)cc2)C(=O)C(=O)N1CCc1ccccc1 | nt | -6 | nt | -1
COc1ccc(C(C(=O)NCc2ccccc2)N(C(=O)c2snc(C(N)=O)c2N)c2ccccc2OC)cc1OC (centres undefined) | -3 | 53* | 2 | -16
Cc1ccc(C)c(S(=O)(=O)Nc2cc(SCC(=O)O)c(O)c3ccccc23)c1 | -1 | -18 | 2 | 91*
CCN1C(=O)C(CC(=O)Nc2ccc(OC)cc2)N(CCc2ccc(OC)cc2)C1=S (centres undefined) | 5 | 0 | 4 | 1
c1ccc(CN2CCN(c3nc(N4CCOCC4)c4ccccc4n3)CC2)cc1 | 4 | 32 | 3 | 3
C[n+]1cccc2c(Br)ccc([O-])c21 | -7 | -61 | -11 | 49*
O=c1c(-c2c(O)cc(O)c3c(=O)cc(-c4ccc(O)cc4)oc23)c(-c2ccc(O)cc2)oc2cc(O)cc(O)c12 | 14 | nt | 7 | 50*
C#CCOCCOCCOCCNc1nc(N2CCN(C(=O)CCCCCCCCCCNC(=O)[C@H](CO)n3cc(CCCSC)nn3)CC2)nc(N2CCN(C(=O)CCCCCCCCCCNC(=O)[C@H](CCCCN)n3cc(CCO)nn3)CC2)n1 | -4 | 7 | 10 | -141

Screening data (PubChem)
